Measured values: PubChem BioAssay (NCI)
This is part of a sample that, as a whole, favours compounds with a hit. Of some 83,000 tested, about 20% had one in any assay.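 The endpoint reported here, percent growth, reads 100 for growth as untreated, 0 for no net growth and -100 for all cells dead.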 Calls of active or inactive are those of the source. How the source made its calls: active means growth percent below 10; inactive means the rest.

Key:
Experiment in all cases: NCI-60 one-dose screen, 48 h (100 = growth as untreated, 0 = no growth, -100 = all killed)
[1] = test system: SR leukemia; details: 10 µM unless noted
[2] = test system: RPMI-8226 leukemia; details: 10 µM unless noted
[3] = test system: OVCAR-8 ovarian; details: 10 µM unless noted
[4] = test system: OVCAR-5 ovarian; details: 10 µM unless noted
[5] = test system: OVCAR-4 ovarian; details: 10 µM
[6] = test system: SK-OV-3 ovarian; details: 10 µM unless noted
[7] = test system: IGROV1 ovarian; details: 10 µM unless noted
[8] = test system: OVCAR-3 ovarian; details: 10 µM unless noted
[9] = test system: HS 578T breast; details: 10 µM unless noted
[10] = test system: NCI/ADR-RES ovarian; details: 10 µM unless noted
[11] = test system: T-47D breast; details: 10 µM unless noted
[12] = test system: MDA-MB-435 melanoma; details: 10 µM unless noted
[13] = test system: SW-620 colon; details: 10 µM unless noted
[14] = test system: MCF7 breast; details: 10 µM unless noted
[15] = test system: HCT-116 colon; details: 10 µM unless noted
[16] = test system: HCC-2998 colon; details: 10 µM unless noted
[17] = test system: KM12 colon; details: 10 µM unless noted

Measured: growth

C#CCOc1ccc(C2=NN(CC3CC3)C3N=C(Cl)c4ncn(CC5CC5)c4N23)cc1OCC#C (stereo not drawn)
inactive: [1] 65.7% | [2] 73.7% | [3] 71.6% | [4] 96.6% | [5] 71.3% | [6] 73.8% | [7] 67.8% | [8] 90.4% | [9] 79.4% | [10] 85.3% | [11] 28.2% | [12] 80.8% | [13] 91.8% | [14] 78.8% | [15] 80.5% | [16] 119% | [17] 46.6%

C[C@@H](NC(=O)[C@@H](CC(=O)N1CCC(N2CCCCC2)CC1)N1C(=O)[C@@H](N2C(=O)OC[C@@H]2c2ccccc2)[C@H]1/C=C/c1cccc(Cl)c1)c1ccccc1
inactive: [2] 54.7% | [3] 86.8% | [4] 115% | [5] 78.6% | [6] 86.7% | [7] 86% | [8] 74.4% | [9] 63.2% | [10] 98% | [11] 29.9% | [13] 66.3% | [14] 20.8% | [15] 53.7% | [16] 28.5% | [17] 71.3%
active: [1] -22.4% | [12] 1.09%

COC(=O)C(=Cc1ccccc1[N+](=O)[O-])C(=O)OC
inactive: [3] 49.8% | [4] 56.6% | [5] 21.6% | [6] 69.7% | [7] 37.9% | [9] 34.5% | [10] 21.9% | [11] 22.6% | [12] 15.5% | [13] 34.7% | [14] 15.4% | [16] 55.2% | [17] 15.7%
active: [1] -22.3% | [2] -18.6% | [8] -17.9% | [15] 6.83%

CC(C)[C@H]1COC(=O)N1[C@@H]1C(=O)N([C@@H](CCC(=O)N2CCN(C3CCCC3)CC2)C(=O)N[C@@H]2CCCc3ccccc32)[C@@H]1/C=C/c1cccc(Cl)c1
inactive: [1] 19.2% | [2] 22.2% | [3] 74.5% | [4] 105% | [5] 68.3% | [6] 88.1% | [7] 48.4% | [8] 69% | [9] 64.3% | [10] 64.1% | [11] 61.4% | [12] 32.7% | [13] 61.9% | [14] 34.7% | [15] 32.7% | [16] 51.8% | [17] 48.8%

CN(Cc1cccc(C(F)(F)F)c1)C(=O)[C@@H](CC(=O)N1CCC(N2CCCCC2)CC1)N1C(=O)[C@@H](N2C(=O)OC[C@@H]2c2ccccc2)[C@H]1/C=C/c1ccccc1
inactive: [1] 54.3% | [2] 66.9% | [3] 93.2% | [4] 104% | [5] 74.2% | [6] 86.2% | [7] 89.6% | [8] 92.9% | [9] 61% | [10] 99.2% | [11] 76.3% | [12] 73.1% | [13] 93.2% | [14] 65.4% | [15] 85.2% | [16] 91.9% | [17] 102%

O=C(O)c1cn(C2CC2)c2cc(N3CCN(Cc4c(O)ccc5ccccc45)CC3)c(F)cc2c1=O
active: [1] 1.76% | [8] -44.1% | [9] -6.63%
inactive: [2] 73.5% | [3] 16.8% | [4] 40.8% | [5] 18.2% | [6] 48.4% | [7] 32.1% | [10] 45.4% | [11] 29.5% | [12] 24.3% | [13] 28.2% | [14] 16.3% | [15] 12.7% | [16] 32.1% | [17] 37.5%

COCCCNc1nc(NC(=O)c2cc(OC)cc(OC)c2)cc(-c2cccnc2)n1
inactive: [1] 80.6% | [2] 69.3% | [3] 79.3% | [4] 95.7% | [5] 108% | [6] 105% | [7] 102% | [8] 113% | [9] 95.3% | [10] 83.5% | [11] 63.8% | [12] 100% | [13] 101% | [14] 97.8% | [15] 90.3% | [16] 110% | [17] 103%

Cn1cc(-c2noc(-c3cn(C)c4ncc(F)cc34)n2)c2cc(Cl)ccc21
inactive: [1] 34.5% | [2] 67% | [3] 48.7% | [4] 61.9% | [6] 87.8% | [7] 51.7% | [8] 19.7% | [9] 47% | [10] 67.9% | [11] 14% | [12] 68.5% | [13] 47.4% | [14] 38.5% | [15] 44.5% | [16] 97% | [17] 61.1%
active: [5] -50.6%

Cc1cc2c(C(C)C)c(O)c(O)c(C=NCc3ccoc3)c2c(O)c1-c1c(C)cc2c(C(C)C)c(O)c(O)c(C=NCc3ccco3)c2c1O
inactive: [1] 13.9% | [2] 33.5% | [3] 30.2% | [4] 68.9% | [5] 31.2% | [6] 54.4% | [7] 46.5% | [8] 25.9% | [9] 45% | [10] 44.4% | [11] 33.5% | [12] 67.1% | [13] 24.6% | [14] 22.4% | [15] 20.7% | [16] 35.5% | [17] 19.4%
